AmpC inh detg: blocks E. coli AmpC beta-lactamase in detergent assay; Potency, µM (series often up to 114 µM), without a hit: top-dose activity change, negative = inhibition, hits mostly inhibitors; 370,000 tested, 0.041% active; AmpC hydrolysis of nitrocefin, absorbance 480 nm, 0.01% Triton; P00811;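 note: potency is the fitted concentration of half-maximal effect; 0% = no-compound wells and -100% = no-enzyme wells; nearly all actives have a fitted effect of over 25% in size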
Target sequence (P00811 whole entry, looked up): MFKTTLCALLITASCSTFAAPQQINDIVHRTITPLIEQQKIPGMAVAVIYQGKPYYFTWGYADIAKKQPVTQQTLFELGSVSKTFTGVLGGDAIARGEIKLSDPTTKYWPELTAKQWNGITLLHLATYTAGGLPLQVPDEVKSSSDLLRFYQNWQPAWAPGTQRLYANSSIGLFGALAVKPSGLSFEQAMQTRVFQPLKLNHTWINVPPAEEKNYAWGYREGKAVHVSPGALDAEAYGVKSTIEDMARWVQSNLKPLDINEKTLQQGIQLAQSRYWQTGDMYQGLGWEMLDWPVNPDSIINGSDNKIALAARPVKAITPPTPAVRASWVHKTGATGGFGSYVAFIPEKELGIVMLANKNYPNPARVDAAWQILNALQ
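AmpC (5.3 nM in the dispensed reagent) in 20 mM phosphate pH 7.0 with 0.01% (detergent screen) or 0.0001% Triton X-100 was preincubated with compounds for 15 min at room temperature. Nitrocefin was then added from an 800 uM solution, and hydrolysis was followed at 480 nm.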
AmpC inh no detg: AmpC beta-lactamase inhibition without detergent; Potency, µM (highest dose often 57.1 µM), inactives show at the highest dose activity change, negative = inhibition, usual class: inhibitors; 330,000 tested, 0.52% active; P00811; AmpC nitrocefin hydrolysis, absorbance 480 nm, 0.0001% Triton; AID 485341;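 note: potency is the fitted concentration of half-maximal effect; plate controls were no compound for no effect and no enzyme for full effect; nearly all actives have a fitted effect of over 20% in size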
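20 mM phosphate pH 7.0 + 0.01% (detergent screen) or 0.0001% Triton X-100; 5.3 nM AmpC reagent; cpd preinc 15 min RT; nitrocefin (800 uM stock) to start; A480 q20 s × 4 min; Activity was normalised to no-enzyme and no-compound control wells.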
Tb PYK inh: inhibitors of Trypanosoma brucei pyruvate kinase; Q57TT1; TbPYK enzyme, Kinase-Glo Plus ATP luminescence, 45 min; Potency, µM (top dose mostly 76.8 µM), without a hit: top-dose activity, negative = inhibition, usual class: inhibitors; 410,000 tested, 0.12% active; note: potency is the fitted concentration of half-maximal effect; % is set by controls: 0 for no effect and ±100 for the full control effect; nearly all actives have a fitted effect of over 50% in size
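Screened from lowest to highest concentration, compounds were pinned into TbPYK/substrate mixtures, and ADP (130 uM final) was added. Plates sat at room temperature for 45 min prior to Kinase-Glo Plus detection by luminescence.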
SARS PLpro yeast-1: SARS-CoV PLP inhibition in yeast | S. cerevisiae expressing SARS-CoV PLpro, growth rescue | Potency, µM (titrated, usually from 32.9 µM), inactives show at the highest dose activity, positive = growth rescue, most hits filed as activators | 330,000 tested, 0.19% active | AID 485353; calls by dose curve; note: potency is the fitted concentration of half-maximal effect; 0% is about no effect; nearly all actives have a fitted effect of over 55% in size
Sm TGR block: inhibitors of Schistosoma mansoni thioredoxin glutathione reductase | 360,000 tested, 3% active | Potency, µM (titrated, usually from 114 µM), without a hit: at the top dose activity change, negative = inhibition, hits mostly inhibitors | purified TGR, DTNB reduction, TNB absorbance 405 nm | AID 485364 | Q962Y6; note: potency is the fitted concentration of half-maximal effect; % is set by controls: 0 for no effect and ±100 for the full control effect; nearly all actives have a fitted effect of over 60% in size
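TGR 20 nM + NADPH 100 uM (dispensed conc.), cpd preinc 15 min RT; start with NADPH (500 uM addition) then DTNB (15 mM addition). Kinetic TNB absorbance, 405 nm filter. Four-parameter Hill fit across titration.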
RE007 growth inh: less growth of the S. pombe RE007 Vpr strain. S. pombe RE007 Vpr strain, BacTiter-Glo ATP luminescence, 24 h. Potency, µM (top dose mostly 92.2 µM), for inactives: top-dose activity change, negative = less growth, usual class: inhibitors. 360,000 tested, 0.21% active. AID 651644; active = well fitted falling curve with a large enough effect; inconclusive = small, poorly fitted or top-dose-only effect; inactive = no such curve, though single readings can be large or run the other way; note: potency is the fitted concentration of half-maximal effect; % is set by controls: 0 for no effect and ±100 for the full control effect; nearly all actives have a fitted effect of over 50% in size
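Fission yeast RE007 carrying one integrated HIV-1 vpr copy, seeded at OD 0.01 in PMG+AL medium with 23 nL pinned compound. Grown 24 h at 30 degrees; viability read by BacTiter-Glo luminescence after 5 min.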
SARS PLpro yeast-2: Rescues yeast growth by inhibiting SARS-CoV PLpro | shares compounds with SARS PLpro yeast-1 | yeast expressing SARS-CoV PLpro, growth phenotype rescue | calls only | 1,000 tested, 19% active | AID 652038; call rule not given here
* marks the source's active call; other numbers are inactive results; i = inactive; u = inconclusive; x = no result given; + = active, no number; [ ] = dose if it differs, or a comment. Sampled rows, rich in hits. Any-hit rate of the full collection: about 3.3%. Unless noted, calls come from the whole dose curve; as a rule, active = well fitted curve in the direction sought with a large enough effect; inconclusive = small, poorly fitted or top-dose-only effect, or another doubt; inactive = no such curve, though single readings can be large; an effect the other way counts as inactive or inconclusive.

SMILES	AmpC inh detg	AmpC inh no detg	Tb PYK inh	SARS PLpro yeast-1	Sm TGR block	RE007 growth inh	SARS PLpro yeast-2
Cc1ccc2c(c1)C(c1ccc(F)cc1)N(C(=O)C(C)C)CC(=O)N2 (stereo not drawn)	4%	x	2%	x	3%	x	x
COc1ccc2nc(SCC(=O)Nc3ccccc3)[nH]c2c1	10%	-16%	-10%	x	3%	7%	i
Cc1cc(C)nc(N2CCCC(C(=O)NCCc3ccc(F)cc3)C2)n1 (stereo not drawn)	u	-8%	-7%	u	-7%	2%	+
Cc1ccc(N2CCN(C(=O)c3cc(S(=O)(=O)N4CCCCC4)c[nH]3)CC2)c(C)c1	20%	x	1%	x	7%	x	x
Cc1cc(/C=C2\C(=O)NC(=O)N(c3cccc(F)c3)C2=O)c(C)n1-c1cc(C(=O)O)cc(C(=O)O)c1	-9%	-29%	-14%	2%	u	4%	x
CCC(Nc1ccc(-c2nc(-c3ccccn3)no2)cc1[N+](=O)[O-])c1ccccc1 (stereo not drawn)	-3%	x	0%	x	0%	x	x
Cc1ccc2c(c1)N(C(=O)CCC(=O)NC1CCN(Cc3ccccc3)CC1)CC(C)O2 (stereo not drawn)	u	78%	-1%	u	-4%	-11%	i
C[C@]12C=CC(=O)C=C1[C@@H](F)C[C@@H]1[C@@H]2[C@@H](O)C[C@@]2(C)[C@H]1CC[C@]2(O)C(=O)CO	x	x	-9%	x	x	x	x
CC(=O)c1ccc(NC(=O)CSc2nccn2Cc2ccco2)cc1	2%	x	-2%	x	-9%	x	x
O=C1NCCN(Cc2c(F)cccc2Cl)C1CC(=O)N1CCCCO1 (stereo not drawn)	-4%	12%	11%	0%	-16%	5%	x
Cc1ccccc1NC(=O)C1(C)Cc2ccccc2C(=O)O1 (stereo not drawn)	-7%	-29%	2%	u	10%	-23%	u
CCOC(=O)c1cc2c(=O)n3ccccc3nc2n(CC2CCCO2)c1=NC(=O)c1ccc(OC)cc1OC (stereo not drawn)	-5%	x	-10%	x	-2%	x	x
Cc1ccc(SCCC(=O)Nc2c(C)n(C)n(-c3ccccc3)c2=O)cc1	-2%	-3%	5%	u	0%	-10%	i
COCc1cc(C2C(C(=O)c3ccco3)=C(O)C(=O)N2CCOCCO)ccc1O (stereo not drawn)	u	-10%	-3%	2.8µM*	0%	21%	i
CC(=O)NC(c1ccco1)c1ccc2cccnc2c1O (stereo not drawn)	u	-23%	-7%	u	-18%	-2%	+
CS(=O)(=O)c1ccc([C@@H](O)[C@@H](COC(=O)CN)NC(=O)C(Cl)Cl)cc1	x	x	-6%	x	x	x	x
C(/C=C/c1ccco1)=N/N1CCN(c2ccccc2)CC1	4%	-20%	-16%	7%	u	-28%	x
Brc1ccc(C2N3CCCN23)cc1 (stereo not drawn)	-6%	-3%	3%	18µM*	1%	21%	u
COc1ccccc1S(=O)(=O)Cc1ccc(C(=O)N2CCN(c3cc(Cl)ccc3C)CC2)o1	u	x	0%	x	-7%	x	x
O=C(CSc1ncc(-c2ccccc2)nn1)NCc1ccco1	0%	-24%	-2%	0%	u	11%	x
Cc1ccc(C(=O)N2CCc3ccccc32)o1	-5%	-21%	-29%	-7%	-6%	u	x
CCOC(=O)c1cnc2c(C)cc(Cl)cc2c1NCCCN1CCOCC1	1%	6%	-1%	0%	u	-1%	x
O=C(COC(=O)c1ccc([N+](=O)[O-])o1)NCc1ccc(F)cc1	x	-18%	-6%	-1%	x	-20%	x
